# Measurements as given in the supplement of paper PMC10849652.
# The full data set covers some 7,900 targets. This sample favours those with a hit. About 0.6% of all pairs of compound and target were hits. Unmarked numbers belong to inactive results.
# Key:
# Assay in all cases: log2 fold change, soluble protein after heating vs DMSO (PISA); higher = thermal stabilisation; K562 cells, 10 uM, 30 min; active = over 0.2 and 3.5 SD of the protein, either way, in both replicates (recomputed)
# bafetinib = compound: Cc1ccc(NC(=O)c2ccc(CN3CC[C@H](N(C)C)C3)c(C(F)(F)F)c2)cc1Nc1nccc(-c2cncnc2)n1 [bafetinib]
# In short: (§1)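 Quantification of soluble protein used TMTpro 16plex LC-MS/MS, with channel sums equalised. Samples were the supernatant after 21,000xg for 90 min of pooled aliquots from K562 cells (2×10^6 cells/mL) treated with 10 μM compound for 30 min, heated for 3 min over 48°C-58°C, and extracted in PBS with 0.5% NP-40 at 4°C. Values, from duplicates, describe thermal stability against control samples on a log2 fold-change scale.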
# [1] = compound: Cc1cccc(CC(=O)N2CCc3c2ccc(-c2cn(C)c4ncnc(N)c24)c3F)n1
# In short: as §1
# nilotinib = compound: Cc1cn(-c2cc(NC(=O)c3ccc(C)c(Nc4nccc(-c5cccnc5)n4)c3)cc(C(F)(F)F)c2)cn1 [nilotinib]
# In short: as §1
# [2] = compound: Cc1nc(Nc2n[nH]c3c2CN(C(=O)N[C@H](CN(C)C)c2ccccc2)C3(C)C)c2sccc2n1
# In short: as §1
# dasatinib = compound: Cc1nc(Nc2ncc(C(=O)Nc3c(C)cccc3Cl)s2)cc(N2CCN(CCO)CC2)n1 [dasatinib]
# In short: as §1
# [3] = compound: Cc1ncc(-c2ccnc(Nc3ccc(S(C)(=O)=O)cc3)n2)n1C(C)C
# In short: as §1
# [4] = compound: Cn1cc(-c2ccc3c(c2)CCN3C(=O)Cc2cccc(C(F)(F)F)c2)c2c(N)ncnc21
# In short: as §1
# mubritinib = compound: FC(F)(F)c1ccc(/C=C/c2nc(COc3ccc(CCCCn4ccnn4)cc3)co2)cc1 [mubritinib]
# In short: as §1
# [5] = compound: Cn1cc(-c2ccc3nnc(C(F)(F)c4ccc5ncccc5c4)n3n2)cn1
# In short: as §1
# tipifarnib = compound: Cn1cncc1[C@@](N)(c1ccc(Cl)cc1)c1ccc2c(c1)c(-c1cccc(Cl)c1)cc(=O)n2C [tipifarnib]
# In short: as §1
# Chain of UniProt Q86UA6 (Q86UA6 whole entry, looked up): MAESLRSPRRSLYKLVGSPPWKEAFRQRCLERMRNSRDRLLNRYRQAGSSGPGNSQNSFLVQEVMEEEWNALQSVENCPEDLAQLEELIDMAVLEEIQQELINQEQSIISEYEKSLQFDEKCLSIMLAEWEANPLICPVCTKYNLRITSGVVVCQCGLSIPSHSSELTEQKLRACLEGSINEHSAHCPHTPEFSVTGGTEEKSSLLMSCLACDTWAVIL
# Chain of UniProt O14796 (O14796 whole entry, looked up): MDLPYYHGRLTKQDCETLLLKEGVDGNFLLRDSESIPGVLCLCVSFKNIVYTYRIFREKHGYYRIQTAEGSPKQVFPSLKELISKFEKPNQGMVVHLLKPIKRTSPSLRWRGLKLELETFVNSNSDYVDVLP
# Chain of UniProt P60903 (P60903 whole entry, looked up): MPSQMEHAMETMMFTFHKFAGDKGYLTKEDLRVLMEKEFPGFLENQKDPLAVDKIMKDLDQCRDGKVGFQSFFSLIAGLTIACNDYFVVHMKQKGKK
# Chain of UniProt Q9NQG5 (Q9NQG5 whole entry, looked up): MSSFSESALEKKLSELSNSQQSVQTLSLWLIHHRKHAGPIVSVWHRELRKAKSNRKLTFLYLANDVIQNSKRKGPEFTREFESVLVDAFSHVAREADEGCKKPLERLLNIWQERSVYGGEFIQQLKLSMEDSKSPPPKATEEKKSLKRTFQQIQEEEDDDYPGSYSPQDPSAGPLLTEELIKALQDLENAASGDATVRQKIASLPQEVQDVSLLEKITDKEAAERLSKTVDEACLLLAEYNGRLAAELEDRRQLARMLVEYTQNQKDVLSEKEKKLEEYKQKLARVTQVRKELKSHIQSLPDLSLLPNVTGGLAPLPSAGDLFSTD
# Chain of UniProt A1X283 (A1X283 whole entry, looked up): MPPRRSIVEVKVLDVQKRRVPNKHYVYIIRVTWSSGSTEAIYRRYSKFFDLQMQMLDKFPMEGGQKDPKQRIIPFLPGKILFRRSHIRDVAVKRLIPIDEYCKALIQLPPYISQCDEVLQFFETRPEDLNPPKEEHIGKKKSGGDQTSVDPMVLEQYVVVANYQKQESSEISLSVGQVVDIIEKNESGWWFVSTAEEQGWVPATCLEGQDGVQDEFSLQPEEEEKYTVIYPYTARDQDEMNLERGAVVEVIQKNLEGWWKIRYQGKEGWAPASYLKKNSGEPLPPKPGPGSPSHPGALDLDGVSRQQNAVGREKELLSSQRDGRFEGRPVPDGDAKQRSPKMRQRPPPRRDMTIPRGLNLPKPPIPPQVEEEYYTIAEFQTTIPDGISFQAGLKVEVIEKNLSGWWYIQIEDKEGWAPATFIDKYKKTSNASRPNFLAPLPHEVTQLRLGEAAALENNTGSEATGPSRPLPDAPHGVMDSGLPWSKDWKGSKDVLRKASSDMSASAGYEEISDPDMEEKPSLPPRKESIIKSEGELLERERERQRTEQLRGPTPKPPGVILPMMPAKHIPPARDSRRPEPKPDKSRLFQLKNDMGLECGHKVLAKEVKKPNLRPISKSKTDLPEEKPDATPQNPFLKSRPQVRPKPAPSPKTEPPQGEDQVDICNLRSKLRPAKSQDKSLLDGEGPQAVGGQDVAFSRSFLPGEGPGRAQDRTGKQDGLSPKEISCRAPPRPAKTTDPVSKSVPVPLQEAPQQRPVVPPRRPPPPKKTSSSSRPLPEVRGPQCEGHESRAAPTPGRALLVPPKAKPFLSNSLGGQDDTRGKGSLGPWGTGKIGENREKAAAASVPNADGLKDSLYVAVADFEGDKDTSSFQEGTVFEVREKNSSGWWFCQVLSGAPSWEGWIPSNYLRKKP
# Chain of UniProt Q04864 (Q04864 whole entry, looked up): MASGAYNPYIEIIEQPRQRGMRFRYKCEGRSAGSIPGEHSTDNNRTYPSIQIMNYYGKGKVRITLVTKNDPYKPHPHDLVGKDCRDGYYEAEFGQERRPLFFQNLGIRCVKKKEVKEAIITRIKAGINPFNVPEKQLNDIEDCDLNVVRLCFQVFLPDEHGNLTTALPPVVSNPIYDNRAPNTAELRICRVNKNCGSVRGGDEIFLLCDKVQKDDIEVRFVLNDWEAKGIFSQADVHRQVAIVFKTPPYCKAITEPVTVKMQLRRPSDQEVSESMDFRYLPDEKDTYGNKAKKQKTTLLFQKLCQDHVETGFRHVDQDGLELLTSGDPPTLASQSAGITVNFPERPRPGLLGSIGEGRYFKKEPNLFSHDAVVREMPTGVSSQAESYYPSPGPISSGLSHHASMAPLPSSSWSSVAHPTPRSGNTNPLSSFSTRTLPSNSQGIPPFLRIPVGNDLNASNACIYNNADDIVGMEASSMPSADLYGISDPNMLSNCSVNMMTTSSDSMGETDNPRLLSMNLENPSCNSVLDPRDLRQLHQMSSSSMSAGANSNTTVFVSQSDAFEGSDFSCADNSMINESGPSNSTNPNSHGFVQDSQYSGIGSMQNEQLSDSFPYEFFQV
# Chain of UniProt Q9NTJ5 (Q9NTJ5 whole entry, looked up): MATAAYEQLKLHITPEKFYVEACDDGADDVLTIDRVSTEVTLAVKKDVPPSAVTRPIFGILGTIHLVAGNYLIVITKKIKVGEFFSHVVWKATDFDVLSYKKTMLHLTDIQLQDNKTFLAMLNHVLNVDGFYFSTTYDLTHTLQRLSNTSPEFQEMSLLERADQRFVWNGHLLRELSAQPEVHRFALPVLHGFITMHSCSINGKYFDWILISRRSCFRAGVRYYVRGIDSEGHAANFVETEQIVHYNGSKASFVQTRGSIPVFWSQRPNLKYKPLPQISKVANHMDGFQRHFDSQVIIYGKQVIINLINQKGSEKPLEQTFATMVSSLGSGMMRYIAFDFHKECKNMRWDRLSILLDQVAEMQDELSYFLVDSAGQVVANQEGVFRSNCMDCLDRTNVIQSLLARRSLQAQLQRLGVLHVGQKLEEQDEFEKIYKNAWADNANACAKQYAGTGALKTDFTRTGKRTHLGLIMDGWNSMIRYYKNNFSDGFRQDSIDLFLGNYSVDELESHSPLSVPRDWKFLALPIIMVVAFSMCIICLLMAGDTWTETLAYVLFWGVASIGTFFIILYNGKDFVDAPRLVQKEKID
# Chain of UniProt Q9NSI8 (Q9NSI8 whole entry, looked up): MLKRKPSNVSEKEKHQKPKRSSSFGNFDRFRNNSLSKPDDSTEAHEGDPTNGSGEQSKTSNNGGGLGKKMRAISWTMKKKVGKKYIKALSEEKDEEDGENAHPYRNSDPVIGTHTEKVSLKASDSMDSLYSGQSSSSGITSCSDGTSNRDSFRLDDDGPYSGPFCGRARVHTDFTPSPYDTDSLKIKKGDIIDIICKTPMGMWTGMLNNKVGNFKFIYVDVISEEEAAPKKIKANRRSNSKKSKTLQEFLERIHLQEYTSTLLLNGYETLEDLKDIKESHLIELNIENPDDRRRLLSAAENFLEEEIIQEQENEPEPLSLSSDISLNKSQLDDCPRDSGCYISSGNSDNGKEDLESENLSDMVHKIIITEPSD
# Chain of UniProt Q13796 (Q13796 whole entry, looked up): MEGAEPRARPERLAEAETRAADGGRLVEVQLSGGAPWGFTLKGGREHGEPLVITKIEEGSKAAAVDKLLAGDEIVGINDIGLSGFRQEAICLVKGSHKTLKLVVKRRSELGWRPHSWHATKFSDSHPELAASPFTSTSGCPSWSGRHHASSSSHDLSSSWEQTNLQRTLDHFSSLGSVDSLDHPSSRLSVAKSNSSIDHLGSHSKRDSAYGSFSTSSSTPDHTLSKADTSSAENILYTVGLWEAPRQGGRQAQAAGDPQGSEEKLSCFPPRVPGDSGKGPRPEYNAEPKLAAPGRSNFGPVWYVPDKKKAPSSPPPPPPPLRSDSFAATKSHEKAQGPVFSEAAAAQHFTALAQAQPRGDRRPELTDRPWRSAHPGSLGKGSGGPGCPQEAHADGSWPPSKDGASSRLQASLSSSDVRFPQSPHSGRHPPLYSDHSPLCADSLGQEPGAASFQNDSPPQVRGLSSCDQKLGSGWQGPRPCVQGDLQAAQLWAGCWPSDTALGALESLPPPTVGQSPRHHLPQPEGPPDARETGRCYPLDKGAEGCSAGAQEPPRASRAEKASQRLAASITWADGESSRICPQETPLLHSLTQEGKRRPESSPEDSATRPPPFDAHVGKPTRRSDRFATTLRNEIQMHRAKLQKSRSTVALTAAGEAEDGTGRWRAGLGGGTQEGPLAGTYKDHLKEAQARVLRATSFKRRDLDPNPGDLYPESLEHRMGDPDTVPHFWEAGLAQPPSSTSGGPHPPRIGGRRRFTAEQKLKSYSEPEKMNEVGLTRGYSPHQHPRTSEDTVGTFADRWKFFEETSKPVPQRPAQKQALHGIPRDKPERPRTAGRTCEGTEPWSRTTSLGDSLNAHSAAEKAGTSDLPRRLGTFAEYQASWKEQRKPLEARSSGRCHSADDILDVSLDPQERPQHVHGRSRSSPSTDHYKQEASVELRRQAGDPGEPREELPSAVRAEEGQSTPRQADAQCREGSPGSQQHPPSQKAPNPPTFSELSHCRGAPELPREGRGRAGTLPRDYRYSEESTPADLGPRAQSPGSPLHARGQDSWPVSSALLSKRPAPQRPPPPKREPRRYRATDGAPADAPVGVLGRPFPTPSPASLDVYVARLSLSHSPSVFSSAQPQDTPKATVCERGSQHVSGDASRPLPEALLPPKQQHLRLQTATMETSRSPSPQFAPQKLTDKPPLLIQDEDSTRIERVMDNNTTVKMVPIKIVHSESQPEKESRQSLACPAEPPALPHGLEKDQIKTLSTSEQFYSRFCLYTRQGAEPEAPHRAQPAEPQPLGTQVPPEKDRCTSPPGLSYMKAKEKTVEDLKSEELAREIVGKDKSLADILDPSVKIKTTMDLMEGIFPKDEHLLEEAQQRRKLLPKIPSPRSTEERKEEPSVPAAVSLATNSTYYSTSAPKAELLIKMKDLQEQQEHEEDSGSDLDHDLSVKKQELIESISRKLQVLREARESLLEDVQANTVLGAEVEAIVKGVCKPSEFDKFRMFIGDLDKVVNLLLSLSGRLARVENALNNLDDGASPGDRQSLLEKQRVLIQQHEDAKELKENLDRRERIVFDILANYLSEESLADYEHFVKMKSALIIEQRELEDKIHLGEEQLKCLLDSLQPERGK
# Chain of UniProt Q5VUM1 (Q5VUM1 whole entry, looked up): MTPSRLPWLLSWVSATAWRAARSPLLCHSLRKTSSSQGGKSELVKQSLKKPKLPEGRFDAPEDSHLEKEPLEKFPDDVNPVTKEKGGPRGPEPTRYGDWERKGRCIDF
Target,log2 fold change (bafetinib),log2 fold change [1],log2 fold change (nilotinib),log2 fold change [2],log2 fold change (dasatinib),log2 fold change [3],log2 fold change [4],log2 fold change (mubritinib),log2 fold change [5],log2 fold change (tipifarnib)
SCLT1 (UniProt Q96NL6),0.087,-0.009,-0.099,-0.043,-0.052,0.041,0.191,0.098,,
RETSAT (UniProt Q6NUM9),-0.011,-0.034,0.154,-0.076,-0.001,0.511 (active),0.045,0.182,-0.002,-0.052
RAVER1 (UniProt E9PAU2),-0.155,0,-0.091,-0.319,-0.309,-0.299,0.155,0.134,0.011,-0.351
RIOK3 (UniProt O14730),-0.004,-0.02,-0.017,0.06,0.053,-0.01,0.018,0.017,-0.005,0.002
RBM17 (UniProt Q96I25),-0.056,0.042,-0.095,-0.249,-0.108,0.011,-0.067,-0.148,-0.028,-0.042
SAMSN1 isoform 3 (UniProt Q9NSI8),-0.049,0.04,-0.036,-0.169,-0.09,0.02,0.029,0.048,0.037,-0.015
RB1 (UniProt P06400),0.006,0.01,0.015,-0.378 (active),0.011,-0.716 (active),0.082,0.046,0.011,0.004
RHOA (UniProt P61586),-0.149,-0.051,0.154,0.001,0.001,0.014,0.04,0.029,0.012,0
SHROOM2 (UniProt Q13796),-0.091,-0.02,0.082,0.011,0.166,-0.043,0.163,0.258,,-0.022
REL (UniProt Q04864),-0.185,0.03,-0.094,-0.438 (active),-0.115,-0.018,0.013,0.034,0.059,-0.011
RIC8A isoform 3 (UniProt Q9NPQ8),0.042,-0.062,-0.041,-0.043,-0.108,0.088,0.03,-0.095,0.014,-0.1
SACM1L (UniProt Q9NTJ5),-0.011,-0.022,0.044,-0.002,0.012,0.012,-0.009,-0.002,0,-0.024
RUNX1 isoform 8 (UniProt Q01196),-0.149,-0.224,-0.07,-0.281,-0.082,-0.209,,0.01,-0.104,0.001
RDH10 (UniProt Q8IZV5),-0.031,0.15,0.051,-0.032,0.237 (active),-0.014,0.37 (active),0.106,0.183,0.028
RNASEH2A (UniProt O75792),-0.111,-0.303 (active),-0.025,0.024,-0.159,-0.047,0.056,0.059,0.038,-0.003
RPRD1B (UniProt Q9NQG5),-0.036,0.04,-0.036,-0.072,-0.099,-0.024,-0.021,0.032,-0.035,-0.039
RCC1 isoform 2 (UniProt P18754),0.013,0.002,0.069,-0.137,-0.159,0,0.139,0.296,-0.004,-0.112

Target,log2 fold change (bafetinib),log2 fold change [1],log2 fold change (nilotinib),log2 fold change [2],log2 fold change (dasatinib),log2 fold change [3],log2 fold change [4],log2 fold change (mubritinib),log2 fold change [5],log2 fold change (tipifarnib)
S100A10 (UniProt P60903),-0.026,-0.035,0.072,-0.057,,-0.016,0.146,,,0.131
"RAD50, A0A494C0Y7",-0.022,-0.249,,,0.028,,-0.012,0.167,0.016,0.058
RUFY3 isoform 3 (UniProt Q7L099),,-0.018,-0.16,0.045,-0.271,0.052,0.024,0.043,0.134,-0.116
RBM6 (UniProt P78332),,-0.048,0.062,-0.109,0.025,-0.194,-0.052,-0.072,,0.028
RBM48 isoform 2 (UniProt Q5RL73),0.118,-0.012,0.13,-0.006,,-0.034,0.047,,-0.457,0.127
RPS6KA5 (UniProt O75582),,,,,,,,-0.171,-0.098,-0.07
SEMG2 (UniProt Q02383),-0.089,0.016,-0.083,0.056,,0.003,0.008,-0.044,,
RPAIN isoform 8 (UniProt Q86UA6),-0.064,,,,-0.043,,-0.022,,-0.142,-0.042
RBMY1E (UniProt A6NEQ0),-0.041,0.219,0.009,-0.038,,0.026,0.29,0.192,-0.164,-0.016
SCAMP2 (UniProt H3BUB6),-0.226,,-0.056,0.03,0,-0.069,0.062,0.023,0.095,0.188
SH3PXD2B (UniProt A1X283),-0.954 (active),-0.058,-0.124,0.129,,-0.152,0.024,0,,
SDHAF4 (UniProt Q5VUM1),-0.078,,-0.043,-0.003,0.034,0.056,0.077,0.03,,-0.041
RAF1 isoform 2 (UniProt P04049),-0.062,-0.168,,,-0.191,,0.181,-0.286,-0.144,-0.185
SIK3 (UniProt H0Y4E8),,-0.122,-0.053,-0.179,-0.037,0.003,-0.016,-0.035,0,0.251
SAP30 (UniProt O75446),,0.076,0.083,0.01,-0.008,0.006,-0.073,-0.118,,0.068
SLC12A5 (UniProt Q9H2X9),0.009,,,,-0.034,,0.002,-0.001,,0.117
SH2D1B (UniProt O14796),,0.018,-0.421,-0.319,-1.18 (active),0.005,-0.358,-0.187,-0.069,0.045
